Reference: PubChem BioAssay (NCATS)
Records with an inconclusive call do not appear. The source made the active and inactive calls. Calls come from the whole dose curve; as a rule, active = well fitted cell-killing curve with a large enough effect; inconclusive = small, poorly fitted or top-dose-only effect; inactive = flat fitted curve, though single readings scatter.

assay: Cell Viability - LYMP1-002 - Assay at 16 hr (AID 948); conditions: LYMP1-002 lymphoblastoid cell viability; series mostly up to 92.2 µM; activity change, negative = cytotoxicity: at the top concentration;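 note: 0% = DMSO alone and full effect = 92 µM tetraoctylammonium bromide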
Description: NIH Chemical Genomics Center [NCGC]
NIH Molecular Libraries Screening Centers Network [MLSCN]
National Institutes of Environmental Health Sciences [NIEHS]
National Toxicology Program [NTP]
We have developed a 1536-well cell-based assay for quantitative high throughput screening (qHTS) against a number of cell lines to determine in vitro cytotoxicity of small molecules. This particular assay uses a human lymphoblastoid cell line (LYMP1-002) purchased from Coriell Institute for Medical Research.
NCGC Assay Protocol Summary:
The CellTiter-Glo luminescent cell viability assay (Promega) is a homogeneous method to measure the number of viable cells in culture. The end point readout of this assay is based on quantitation of intracellular ATP, an indicator of metabolic activity, using the luciferase reaction. Luciferase catalyzes the oxidation of beetle Luciferin to oxyluciferin and light in the presence of ATP. The luminescent signal is proportional to amount of ATP present.
Using the CellTiter-Glo luminescent cell viability assay, the amount of cellular ATP was measured in the lymphoblastoid cell line with complete culture medium following compound treatment for 16 hours. The assay was performed in opaque white Kalypsys 1536-well plates. In the screen, tetraoctylammonium bromide was used as positive control. Library compounds were measured for their ability to cause acute toxicity in the cell line, as reflected by a decrease in intracellular ATP levels, in a concentration-dependent manner. […] AC50 values were determined from concentration-response data modeled with the standard Hill equation.
qHTS protocol for CellTiter Glo lymphoblastoid cellular assay
[Step] [Parameter] [Value] [Description]
1. Reagent; 5 uL; 2500 lymphoblastoid cells/well
2. Time; 5 hr; 37 C incubation
4. Controls; 23 nL; Tetraoctylammonium bromide 6.4pM to 92 uM
5. Time; 16 hr; 37 C incubation
6. Reagent; 5 uL; CellTiter Glo reagent
7. Time; 30 min; Room Temperature
8. Detection; Luminescence; Viewlux plate reader
Keywords: cell viability, cytotoxicity, lymphoblastoid cell line, luminescence, NTPHTS, NTPHTS_NCGC, NIEHS, DSSTox, MLSMR, MLSCN, NIH Roadmap, qHTS, NCGC

SMILES | activity change, negative = cytotoxicity
Nn1cnnc1 | 3.49% (inactive)
Oc1cccc(Cl)c1 | -1.02% (inactive)
CCCCC(CC)COC(=O)c1ccc(C(=O)OCC(CC)CCCC)c(C(=O)OCC(CC)CCCC)c1 (stereo not given) | -5.97% (inactive)
CC[N+](=O)[O-] | 1.04% (inactive)
FC(Cl)(Cl)Cl | -4.11% (inactive)
c1ccc(OCC2CO2)cc1 (stereo not given) | -4.72% (inactive)
O=[N+]([O-])c1ccc(Cl)cc1 | -0.812% (inactive)
CC(C)(Cl)Cl | -2.88% (inactive)
Nc1ccc([N+](=O)[O-])cc1[N+](=O)[O-] | -4.28% (inactive)
S=C1NCCN1 | -4.06% (inactive)
c1ccc2c(c1)CCNC2 | 0.0604% (inactive)
CCCCOC(=O)c1ccccc1N | -2.2% (inactive)
O=[N+]([O-])c1ccc(O)c([N+](=O)[O-])c1 | 1.48% (inactive)
Clc1ccc(C(Cl)(Cl)Cl)cc1Cl | -8.18% (inactive)
CC(C)(Cl)[N+](=O)[O-] | 1.09% (inactive)
Cl/C=C/Cl | -1.48% (inactive)
Clc1ccc(C(Cl)(Cl)Cl)c(Cl)c1 | -1.12% (inactive)
Cl/C=C\Cl | -2.3% (inactive)
C=C(Cl)CCl | -7.99% (inactive)
Clc1cccc2ccccc12 | -4.29% (inactive)

SMILES | activity change, negative = cytotoxicity
Nc1ccc2ccccc2c1 | -5.72% (inactive)
Nc1ccc(Cl)c(Cl)c1 | -2.33% (inactive)
ClCC(Br)CBr (stereo not given) | -2.35% (inactive)
O=C(O)C(Cl)(Cl)Br | -2.27% (inactive)
BrC(Br)Br | 4.55% (inactive)
Cc1cc(C)cc(OP(=O)(Oc2cc(C)cc(C)c2)Oc2cc(C)cc(C)c2)c1 | -12.6% (inactive)
CC(C)OC(=O)Cc1ccccc1 | -5.54% (inactive)
CN=C=O | -5.29% (inactive)
O=C(O)C(Br)Br | -5.87% (inactive)
COC(=O)Nc1cccc(OC(=O)Nc2cccc(C)c2)c1 | -7.32% (inactive)
CCOC(=O)C1OC1(C)c1ccccc1 (stereo not given) | 0.832% (inactive)
Nc1ccccc1-c1ccccc1 | -0.528% (inactive)
COC(=O)Nc1nc2ccccc2[nH]1 | -15.5% (inactive)
BrCC(Br)C1CCC(Br)C(Br)C1 (stereo not given) | -1.55% (inactive)
O=[N+]([O-])c1cccc2c([N+](=O)[O-])cccc12 | -5.24% (inactive)
CC(C)(OOC(C)(C)c1ccccc1)c1ccccc1 | 0.506% (inactive)
ClCc1ccccc1 | -3.06% (inactive)
O=C(O)C(Cl)Br (stereo not given) | -3.08% (inactive)
Oc1c(Cl)c(Cl)cc(Cl)c1Cl | -1.46% (inactive)
COc1cc(-c2ccc(N)c(OC)c2)ccc1N | -2.09% (inactive)
